Laboratory results as given in PubChem BioAssay AID1159580 (chemical genetic matrix, 2015).
Where “and” joins values, the source holds several entries; their conditions need not be identical. Equal values may be shown once. The whole screen tested about 5,500 compounds, of which about 2,000 (36%) were called active. Not shown: some 18% with an inconclusive outcome. Rule as the data show it: active = normalized growth mostly below about 0.91 (no sharp cut-off); inconclusive = no clear call, values can overlap the other calls; inactive = mostly above about 0.92. Some of the results follow.

Assay: chemical genetic growth profiling, strain panel (AID 1159580);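 also: tested at 20 µM; growth read once vehicle control cultures reached saturation at 30 °C; 1 = growth at the plate median or of vehicle wells; lower values mean less growth of the strain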
Conditions: S. cerevisiae deletion strains, growth OD

Measured: normalized growth

CC(=O)Nc1ccc(OC(=O)c2ccccc2O)cc1
inactive: locus YAL021C, strain ccr4, stronger effect = lower value 1 | locus YAL026C, strain drs2, stronger effect = lower value 0.949 | locus YAL030W, strain snc1, stronger effect = lower value 0.994 | locus YBL061C, strain skt5, stronger effect = lower value 0.972 | locus YBR171W, strain sec66, stronger effect = lower value 0.992 | locus YBR229C, strain ROT2, stronger effect = lower value 0.98 | locus YBR231C, strain swc5, stronger effect = lower value 0.992 | locus YBR279W, strain paf1, stronger effect = lower value 0.939 | locus YCL029C, strain bik1, stronger effect = lower value 0.954 | locus YCR088W, strain abp1, stronger effect = lower value 0.929 | locus YDL005C, strain med2, stronger effect = lower value 0.996 | locus YDL035C, strain GPR1, stronger effect = lower value 0.911 | locus YDL040C, strain nat1, stronger effect = lower value 0.99 | locus YDL074C, strain BRE1, stronger effect = lower value 0.788 | locus YDL101C, strain DUN1, stronger effect = lower value 0.947 | locus YDL185W, strain tfp1, stronger effect = lower value 0.954 | locus YDL192W, strain arf1, stronger effect = lower value 0.967 | locus YDR001C, strain nth1, stronger effect = lower value 0.959 | locus YDR069C, strain doa4, stronger effect = lower value 0.999 | locus YDR101C, strain arx1, stronger effect = lower value 0.937 | locus YDR137W, strain rgp1, stronger effect = lower value 0.958 | locus YDR162C, strain NBP2, stronger effect = lower value 0.943 | locus YDR297W, strain sur2, stronger effect = lower value 0.977 | locus YDR318W, strain mcm21, stronger effect = lower value 0.93 | locus YDR334W, strain swr1, stronger effect = lower value 0.962 | locus YDR335W, strain msn5, stronger effect = lower value 0.977 | locus YDR388W, stronger effect = lower value 0.944 | locus YEL003W, strain gim4, stronger effect = lower value 0.978 | locus YEL037C, strain rad23, stronger effect = lower value 0.968 | locus YEL061C, strain CIN8 (second series), stronger effect = lower value 0.971 | locus YEL061C, strain CIN8, stronger effect = lower value 0.98 | locus YER015W, strain faa2, stronger effect = lower value 0.934 | locus YER016W, strain bim1, stronger effect = lower value 0.933 | locus YER110C, stronger effect = lower value 0.951 | locus YER111C, strain swi4, stronger effect = lower value 0.991 | locus YER155C, strain BEM2, stronger effect = lower value 0.945 | locus YFR010W, strain ubp6, stronger effect = lower value 0.944 | locus YGL078C, strain dbp3, stronger effect = lower value 0.97 | locus YGL086W, strain mad1, stronger effect = lower value 0.935 | locus YGL167C, strain pmr1, stronger effect = lower value 1.01 | locus YGL173C, strain kem1, stronger effect = lower value 0.959 | locus YGL227W, strain vid30, stronger effect = lower value 0.959 | locus YGL248W, strain PDE1, stronger effect = lower value 0.904 | locus YHR013C, strain ard1, stronger effect = lower value 0.915 | locus YHR027C, strain rpn1, stronger effect = lower value 0.945 | locus YHR030C, strain SLT2, stronger effect = lower value 0.968 and 0.921 | locus YHR079C, strain IRE1 (second series), stronger effect = lower value 0.927 | locus YHR079C, strain IRE1, stronger effect = lower value 0.904 | locus YHR094C, strain hxt1, stronger effect = lower value 0.954 | locus YHR129C, strain ARP1, stronger effect = lower value 0.948 | locus YHR200W, strain rpn10, stronger effect = lower value 0.934 | locus YIL066C, strain RNR3, stronger effect = lower value 0.89 | locus YIL073C, strain SPO22, stronger effect = lower value 0.854 | locus YIL125W, strain kgd1, stronger effect = lower value 0.95 | locus YIR030C, strain dcg1, stronger effect = lower value 0.933 | locus YJL092W, strain hpr5, stronger effect = lower value 0.946 | locus YJL095W, strain BCK1 (second series), stronger effect = lower value 0.96 | locus YJL115W, strain asf1, stronger effect = lower value 0.989 | locus YJL129C, strain trk1, stronger effect = lower value 0.974 | locus YJL134W, strain LCB3, stronger effect = lower value 0.985 | locus YJL154C, strain vps35, stronger effect = lower value 0.985 | locus YJL166W, strain qcr8, stronger effect = lower value 0.952 | locus YJL168C, strain set2, stronger effect = lower value 0.958 | locus YJL187C, strain SWE1 (second series), stronger effect = lower value 0.93 | locus YJL187C, strain SWE1, stronger effect = lower value 0.985
active: locus YBR009C, strain hhf1, stronger effect = lower value 0.862 | locus YBR021W, strain FUR4, stronger effect = lower value 0.807 | locus YBR023C, strain chs3, stronger effect = lower value 0.908 | locus YCL011C, strain gbp2, stronger effect = lower value 0.87 | locus YCL016C, strain dcc1, stronger effect = lower value 0.91 | locus YCL061C, strain MRC1, stronger effect = lower value 0.917 | locus YCL069W, strain vba3, stronger effect = lower value 0.908 | locus YDL134C, strain PPH21, stronger effect = lower value 0.878 | locus YDR159W, strain sac3, stronger effect = lower value 0.842 | locus YDR195W, strain ref2 1.15 [resistant] | locus YDR392W, strain spt3, stronger effect = lower value 0.712 | locus YDR502C, strain sam2, stronger effect = lower value 0.913 | locus YER155C, strain BEM2 (second series), stronger effect = lower value 0.765 | locus YER167W, strain BCK2, stronger effect = lower value 0.873 | locus YGL240W, strain doc1, stronger effect = lower value 0.882 | locus YGL253W, strain hxk2, stronger effect = lower value 0.879 | locus YGR078C, strain PAC10, stronger effect = lower value 0.848 | locus YGR135W, strain pre9, stronger effect = lower value 0.847 | locus YGR252W, strain gcn5, stronger effect = lower value 0.608 | locus YHR142W, strain chs7, stronger effect = lower value 0.803 | locus YJL164C, strain tpk1, stronger effect = lower value 0.897 | locus YJR043C, strain POL32, stronger effect = lower value 0.754
0.738 (active) and 0.924 (inactive): locus YJL095W, strain BCK1, stronger effect = lower value
